Source: PubChem (National Center for Advancing Translational Sciences (NCATS))
Shown are actives, neighbours in structure and some others; about 21% of the full set was active somewhere.
Pf growth 48h – P. falciparum growth inhibition at 48 hours (one generation) | P. falciparum luciferase growth in erythrocytes, 48 h | Potency, µM (top dose mostly 28.7 µM), without a hit: at the top dose activity change, negative = inhibition, actives largely listed as inhibitors | 310,000 tested, 5.9% active | AID 504832; also: potency is read from the fitted curve at half-maximal effect; % is scaled to controls: 0 for no effect and ±100 for the full control effect
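In quantitative HTS format, infected erythrocytes bearing luciferase-reporter parasites were treated for a single generation at 37 C. Luminescence after adding detection reagent served as the growth measure.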
Shiga toxin inh – blocks Shiga toxin action in Vero cells; Vero cells, Shiga toxin protein synthesis inhibition reporter; inhibition, % at 38.7 µM; 290,000 tested, 9.2% active; AID 2315; in the data active = inhibition mostly above about 28%, no sharp cut-off; inactive = mostly below about 43%; also: 0% is about no effect
Pf growth 96h – inhibits malaria parasite growth, 96 h. P. falciparum luciferase reporter growth, 96 h. Potency, µM (series often up to 28.7 µM), without a hit: at the top dose activity change, negative = inhibition, actives largely listed as inhibitors. 320,000 tested, 6.9% active. AID 504834; also: potency is read from the fitted curve at half-maximal effect; % is scaled to controls: 0 for no effect and ±100 for the full control effect
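96 h incubation, 37 C, 5% CO2, of luciferase-reporter P. falciparum-infected RBCs (2% hematocrit, 0.05% parasitemia final) with test compounds; endpoint luminescence.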
FBPA Giardia inh – Giardia lamblia aldolase inhibition; purified Giardia FBPA; Potency, µM (doses to about 59.6 µM), without a hit: at the highest dose activity, negative = inhibition, hits mostly inhibitors; 290,000 tested, 0.71% active; AID 2451; also: potency is read from the fitted curve at half-maximal effect; % is scaled to controls: 0 for no effect and ±100 for the full control effect; nearly all actives have a fitted effect of over 55% in size
Target sequence (A8B2U2 whole entry, looked up): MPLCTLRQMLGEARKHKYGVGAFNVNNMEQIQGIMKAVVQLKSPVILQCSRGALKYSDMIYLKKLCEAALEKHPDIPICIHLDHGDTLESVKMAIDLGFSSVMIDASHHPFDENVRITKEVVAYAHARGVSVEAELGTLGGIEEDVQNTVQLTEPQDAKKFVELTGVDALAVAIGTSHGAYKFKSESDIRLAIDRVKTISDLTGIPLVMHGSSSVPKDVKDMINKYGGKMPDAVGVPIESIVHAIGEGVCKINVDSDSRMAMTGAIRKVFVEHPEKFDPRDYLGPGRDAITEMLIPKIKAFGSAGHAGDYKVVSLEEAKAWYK
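Giardia FBPA (40 nM reagent) was preincubated 10 min at RT with compound (up to 57.5 uM final), then substrate plus GAPDH/TPI/NAD/arsenate coupling system with diaphorase/resazurin was added; resorufin fluorescence (525/598 nm) was read after 20 min.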
NS1 function inh – blocks influenza NS1 protein function; Potency, µM (doses to about 46.1 µM), for inactives: at the highest dose activity, positive = more growth; 270,000 tested, 0.4% active; AID 2326; calls by dose curve; also: potency is read from the fitted curve at half-maximal effect; actives are rising curves; nearly all actives have a fitted effect of over 50% in size
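Growth recovery, yeast-based: influenza A NS1 expressed in S. cerevisiae causes slow growth, and suppressors are detected by OD600. The parent strain without NS1 is used as positive control.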
CHX counter – counter-screen hit for Shiga toxin inhibitors, cycloheximide | 300,000 tested, 12% active | max response, % | cell reporter, cycloheximide protein synthesis inhibition counterscreen; in the data active = max response mostly above about 13%, no sharp cut-off; inactive = mostly below about 14%; also: read at 38.3 µM for the half of the compounds with a filed dose; 0% is about no effect
NS1 inh valid – validation of influenza NS1 protein function inhibitors; shares compounds with NS1 function inh; influenza NS1 function cell assay, 15-point titration; activity change, negative = inhibition, % at 32.9 µM; 1,400 tested, under 10 active; AID 492980; calls by dose curve; also: 0% is about no effect
* marks the source's active call; other numbers are inactive results; ? = inconclusive; / = not tested or not shown; [ ] = another dose, or the depositor's remark. Unless noted, calls follow the shape of the dose curve; as a rule, active = well fitted curve in the direction sought with a large enough effect; inconclusive = small, poorly fitted or top-dose-only effect, or another doubt; inactive = no such curve, though single readings can be large; an effect the other way counts as inactive or inconclusive.

SMILES	Pf growth 48h	Shiga toxin inh	Pf growth 96h	FBPA Giardia inh	NS1 function inh	CHX counter	NS1 inh valid
COc1ccc(/C=C(/NC(=O)c2ccc(OC)c(OC)c2)C(=O)NCCc2c[nH]c3ccccc23)cc1	?	-10	?	0%	7.9µM*	5	4
COc1ccc(C2(CNC(=O)CCC(=O)O)CCCC2)cc1	1%	-11	/	1%	13µM*	0	9
Cc1ccc(-n2c(SCC(=O)NNC(=S)Nc3ccccc3)nc3ccccc3c2=O)cc1	-7%	-3	4%	4%	4.5µM*	3	-26
Cc1ccc(NC(=O)CC2SC(=O)NC2=O)cc1 (stereo unspecified)	-4%	-1	1%	-18%	6.3µM*	-1	-6
CN(C)CCN(CC1CCCN(Cc2ccccc2F)C1)C(=O)c1ccc(F)cc1 (stereo unspecified)	?	-9	0%	3%	-6%	1	/
O=C(Nc1ccccc1Oc1ccccc1)c1ccc(Br)o1	5%	-13	33%	8%	?	-1	?
COC(=O)c1c(C)oc2ccc(N(C(=O)c3ccncc3)S(=O)(=O)c3ccc4ccccc4c3)cc12	3%	12	0%	1%	11µM*	-3	3
C=CCN1CCCC1CNC(=O)c1cc(S(N)(=O)=O)cc(OC)c1OC (stereo unspecified)	5%	/	-7%	/	/	/	/
Cc1cnc(C(=O)OCC(=O)N(Cc2ccccc2)C(C)C)cn1	0%	14	30%	0%	-1%	1	/
O=C(CSc1nc2ccccc2c(=O)n1-c1ccc(F)cc1)Nc1ccc(C(=O)O)cc1	-20%	-17	-12%	10%	14µM*	-2	?
OCCN(CO)CO	/	/	/	/	-4%	/	/
COc1ccc(OCC(=O)Nc2ccc(N3CCN(Cc4ccccc4F)CC3)cc2)cc1	-2%	-5	3%	3%	8%	-2	/
CCn1c(SCC(=O)N2CCC(C)CC2)nc2c(c1=O)SCC2	?	64	-4%	4%	2µM*	5	-12
CCOc1ccc2[nH]c(=O)c(C(c3nnnn3C3CCCCC3)N3CCN(CC)CC3)cc2c1 (stereo unspecified)	?	13	-18%[5.75 µM]	4%	-5%	-8	/
CS(=O)(=O)N1CCc2cc(-c3csc(NC(=O)Cc4cccs4)n3)ccc21	-23%	16	97%	-9%	11µM*	9	19
Cn1cnnc1SCC(=O)N1N=C2/C(=C/c3ccco3)CCCC2C1c1ccco1 (stereo unspecified)	?	6	10µM*	-12%	3.5µM*	10	2
COC(=O)C1=Nc2ccccc2/C1=C\c1c(O)n(-c2ccc(Br)cc2)c(=O)[nH]c1=O	14%	-13	8%	-10%	10µM*	1	-35
COc1ccc(C(c2c(NC(=O)c3ccccc3)sc(C)c2C)N2CCN(CCO)CC2)cc1 (stereo unspecified)	?	56*	?	18%	?	22*	-18
Cc1csc(SCC(=O)Nc2nncs2)n1	15%	13	25%	-28%	?	-4	-22
CCOc1ccc(/C=N/NC(=O)Cc2csc(Nc3cccc(C(F)(F)F)c3)n2)cc1	9.3µM*	-5	/	-12%	10µM*	7	-26
CCOC(=O)C1CCCN(Cc2cccc(Cl)c2)C1 (stereo unspecified)	79%	-6	/	-18%	-7%	9	/
COc1ccc(C(=O)N2CCN(CCCc3ccccc3)CC2)cc1OC	-11%	-5	?	?	0%	-3	/
COc1ccc(N2C(=O)CS(=O)C(c3ccccc3)C2=O)cc1 (stereo unspecified)	17%	14	11%	0%	10%	-1	/
N#Cc1ccc(OCC(=O)NC2=NCCS2)cc1	25%	51	25%	1%	/	23	/
CN(C(=O)COC(=O)c1ccccc1OCc1ccc(F)cc1)C1CCS(=O)(=O)C1 (stereo unspecified)	-19%	/	-14%	/	/	/	/
SMILES	Pf growth 48h	Shiga toxin inh	Pf growth 96h	FBPA Giardia inh	NS1 function inh	CHX counter	NS1 inh valid
CC(=O)c1cccc(NS(=O)(=O)c2ccc3c(c2)N(C(C)=O)CCO3)c1	25%	-7	?	/	5%	-3	/
COc1ccc(CCCC(=O)NCC(=O)N/N=C/c2cc(Cl)ccc2OC)cc1	-3%	6	1%	-20%	-3%	-2	/
O=C(COc1ccc(S(=O)(=O)N2CCCC2)cc1)NCc1cccnc1	-14%	-2	12%	8%	?	-4	11
Cn1c(N)c(C(=O)COC(=O)c2cc(C3CC3)nc3ccccc23)c(=O)n(Cc2ccccc2)c1=O	-9%	-21	?	-17%	11µM*	-4	10
c1ccc(-c2nc3ccccc3nc2-c2ccccn2)nc1	12%	12	3%	?	6%	-1	/
CC1CN(C(=O)C(C)OC(=O)c2ccc3ncsc3c2)CC(C)O1 (stereo unspecified)	-1%	/	7%	/	/	/	/
COc1ccccc1Nc1nc(N)nc(CSC(=S)N2CC(C)CC(C)C2)n1 (stereo unspecified)	?	18	10µM*	-10%	10µM*	10	?
N#C/C(=C\c1c[nH]c2ccccc12)C(=O)Nc1ncc(Cc2ccc(Cl)cc2Cl)s1	-9%	9	?	6%	11µM*	-4	-19
CC(=O)n1cc([C@@H]2C=C(C(=O)N3CCOCC3)O[C@H](OCCCCO)C2)c2ccccc21	?	-12	9%	-1%	0%	-2	/
O=C(NCCCN1CCOCC1)C1CC(=O)N(C2CCCCC2)C1 (stereo unspecified)	34%	34	?	6%	1µM*	6	-20
CCC1CCCN1Cn1cnc2c([nH]c3ccc(C)cc32)c1=O (stereo unspecified)	-13%	15	34%	1%	?	4	-23
CCOC(=O)Cc1cc(=O)n(-c2nc3ccccc3s2)[nH]1	2%	43	?	?	10µM*	-2	0
Cc1cc(/C=N/NC(=O)c2ccncc2)c(C)n1-c1cccc(C(F)(F)F)c1	?	6	34%	-26%	-7%	8	/
CN(C)c1ccc(NC(=O)c2cn(-c3ccccc3)nc2-c2cccs2)cc1	/	3	-19%	-8%	8%	24	/
C#CCNC(=O)C(C)c1ncc(C(F)(F)F)cc1Cl (stereo unspecified)	-4%	-7	120%	1%	6%	3	/
COc1ccccc1NC(=O)CN(c1ccc(C)cc1)S(=O)(=O)c1c(C)n[nH]c1C	?	-15	/	-6%	?	-5	-11
CC(C)CC(=O)Nc1sc2c(c1C#N)CC(C)(C)NC2(C)C	0%	-11	?	1%	10µM*	0	-1
